# Shown are actives, neighbours in structure and some others; about 3.3% of the full set was active somewhere.
# NOD2 RIPK2 PPI = blocks binding of human NOD2 to RIPK2; CHO BLA complementation NOD2-RIPK2, CCF4 ratio; inhibition, % at 4.98 µM; 0.38% of 360,000 active; AID 624267; in the data active = inhibition above about 21%;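 note: 0% = vehicle only and 100% = reference blocker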
# TLR9-MyD88 block = inhibitors of human TLR9-MyD88 binding; CHO BLA complementation TLR9-MyD88, CCF4 FRET ratio; inhibition, % at 4.98 µM; Q9NR96+Q99836; 0.21% of 340,000 active;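 active = inhibition above the mean over all tested compounds plus 3 SD, cut at about 21% in these data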;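 note: 0% = DMSO only wells and 100% = clavulanate BLA inhibitor control wells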
# ABHD5 PLIN5 PPI = blocks binding of human ABHD5 to perilipin-5; Q00G26+Q8WTS1; Split G. princeps luciferase complementation, luminescence, 4 h; inhibition, % at 4 µM; 0.78% of 360,000 active; AID 602281;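 active = inhibition above the mean inhibition across every tested compound plus 3 SD, cut at about 22% in these data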;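 note: 0% = DMSO only wells and the 100% control is not disclosed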
# rCAG binder = molecules binding r(CAG) RNA repeats; inhibition, % at 3 µM; r(CAG) RNA repeat, TO-PRO-1 dye displacement fluorescence; AID 651821; 1.3% of 370,000 active;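 active = inhibition above the plate cutoff, the mean of all test compounds on that plate plus 3 SD, cut at about 35% in these data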;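 note: 0% = DMSO alone and 100% = 100 µM mitoxantrone as full dye displacement; higher means more dye released from RNA so lower well fluorescence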
# TLR4 MyD88 comp = TLR4-MyD88 interaction inhibition in cells | O00206+Q99836 | HeLa CL3-4 TLR4/MyD88 BLA complementation, FRET ratio | inhibition, % at 8.4 µM | 0.18% of 200,000 active; in the data active = inhibition above about 25%;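 note: 0% = vehicle and 100% = reference inhibitor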
# Target sequence (O00206 whole entry, looked up): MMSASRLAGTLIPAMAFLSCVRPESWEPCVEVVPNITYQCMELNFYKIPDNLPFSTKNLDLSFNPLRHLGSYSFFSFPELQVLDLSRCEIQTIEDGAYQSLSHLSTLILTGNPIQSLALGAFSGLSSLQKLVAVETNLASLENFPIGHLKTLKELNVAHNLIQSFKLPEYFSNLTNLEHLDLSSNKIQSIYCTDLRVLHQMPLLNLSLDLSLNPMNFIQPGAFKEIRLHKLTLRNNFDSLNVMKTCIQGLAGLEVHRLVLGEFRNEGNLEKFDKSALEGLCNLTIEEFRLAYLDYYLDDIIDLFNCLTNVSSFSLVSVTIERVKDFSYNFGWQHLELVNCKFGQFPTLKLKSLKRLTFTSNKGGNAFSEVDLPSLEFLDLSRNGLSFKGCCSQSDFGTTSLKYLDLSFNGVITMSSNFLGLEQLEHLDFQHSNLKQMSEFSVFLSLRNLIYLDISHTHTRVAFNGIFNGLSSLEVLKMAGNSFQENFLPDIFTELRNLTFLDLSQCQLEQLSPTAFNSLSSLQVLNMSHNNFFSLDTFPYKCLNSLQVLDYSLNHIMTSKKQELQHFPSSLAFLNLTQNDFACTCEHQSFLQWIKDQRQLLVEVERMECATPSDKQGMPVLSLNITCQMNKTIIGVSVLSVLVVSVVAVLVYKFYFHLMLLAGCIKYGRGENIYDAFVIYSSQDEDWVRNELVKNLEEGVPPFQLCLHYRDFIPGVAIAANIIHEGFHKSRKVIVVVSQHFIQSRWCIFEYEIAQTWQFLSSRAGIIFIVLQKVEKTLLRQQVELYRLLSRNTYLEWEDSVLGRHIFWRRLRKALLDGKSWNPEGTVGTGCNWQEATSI
# Target sequence (Q99836 whole entry, looked up): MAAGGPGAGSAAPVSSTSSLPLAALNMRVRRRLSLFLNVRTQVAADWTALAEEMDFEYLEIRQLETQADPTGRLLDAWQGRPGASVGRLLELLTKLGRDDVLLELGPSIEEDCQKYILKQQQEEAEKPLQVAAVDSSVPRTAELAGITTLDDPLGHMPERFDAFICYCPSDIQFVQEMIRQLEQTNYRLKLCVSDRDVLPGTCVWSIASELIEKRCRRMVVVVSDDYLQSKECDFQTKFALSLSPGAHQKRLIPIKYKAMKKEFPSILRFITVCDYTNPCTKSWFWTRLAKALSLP
# PRMT1 inh = inhibitors of human PRMT1; inhibition, % at 2.79 µM; 1.3% of 370,000 active; Q99873; recombinant PRMT1, activity-based probe fluorescence polarization;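 active = inhibition above about 21% made by adding two undisclosed values, limit read from the data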
# rCAG binder conf = r(CAG) RNA repeat binding, confirmation. TO-PRO-1 dye displacement fluorescence. shares compounds with rCAG binder. 70% of 4,300 active. inhibition, % at 3 µM;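 active = inhibition above a per-plate cutoff, the mean inhibition of sample wells plus 3 SD, cut at about 35% in these data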;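 note: loss of TO-PRO-1 fluorescence as compound displaces dye from 1x1 AA loop RNA; 0% = DMSO only wells and 100% = 100 µM mitoxantrone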
# dCAG dye counter = disrupts DNA CAG TO-PRO-1 complex, flagging rCAG hits; shares compounds with rCAG binder; d(CAG) DNA oligo TO-PRO-1 dye displacement, fluorescence; inhibition, % at 3 µM; 94% of 4,300 active;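 active = inhibition above its plate's cutoff, the mean test-well inhibition plus 3 SD, cut at about 4.8% in these data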;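 note: 0% = DNA dye mix with DMSO and 100% = 100 µM mitoxantrone; hits displace the dye from DNA and so lower well fluorescence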
# The depositor's hits bear a star; nt = not tested or not shown.
SMILES,NOD2 RIPK2 PPI,TLR9-MyD88 block,ABHD5 PLIN5 PPI,rCAG binder,TLR4 MyD88 comp,PRMT1 inh,rCAG binder conf,dCAG dye counter
COc1cc(OC)cc(C(=O)N[C@H](C(=O)NC2=NCCS2)C(C)C)c1,-8.3,-2.3,-5.9,2.8,nt,2.9,nt,nt
CCC(Sc1nc2ccsc2c(=O)n1Cc1ccc(C(=O)O)cc1)C(=O)Nc1ccc(C)c(Cl)c1 (centres undefined),-18.8,3.6,4.0,74.0*,nt,1.0,79.5*,48.7*
CCOC(=O)c1ccc(NC(=O)NNS(=O)(=O)c2cc(OC)ccc2OC)cc1,-5.8,-9.7,-2.8,4.0,nt,5.8,nt,nt
Cc1ccc(NC(=O)Nc2nnc(Cc3ccc(F)cc3)s2)cc1,-3.3,-2.7,-8.2,22.9,nt,0.1,nt,nt
Cc1ccc2c(c1)C1(C(=O)N2)N2CCCC2C(C(=O)c2ccc3ccccc3c2)C12C(=O)Nc1ccccc12 (centres undefined),-10.1,6.8,3.7,3.8,nt,3.2,nt,nt
Cc1n[nH]c(=S)n(NC(=O)CC(=O)Nn2c(=S)[nH]nc(C)c2=O)c1=O,-10.4,7.4,2.1,0.8,11.2,-6.0,nt,nt
Cc1ccc(SCc2cc(=O)c3c(=O)n(-c4ccccc4)[nH]c3[nH]2)cc1,3.3,-5.1,-8.4,62.4*,5.7,22.3*,43.3*,17.1*
O=C(C1=NN[C@@H]2C(=O)N(c3cccc(C(F)(F)F)c3)C(=O)[C@H]12)C(c1ccccc1)c1ccccc1,0.3,-12.2,-2.6,54.5*,-10.4,0.5,26.6,8.9*
CCCOc1ccc(C(=O)CCC(=O)OCC(=O)N2CCN(S(=O)(=O)c3ccc(C)cc3C)CC2)cc1,-11.4,-0.2,11.3,4.5,nt,-2.7,nt,nt
Cc1cccc(-n2ccc(=O)c(C(=O)Nc3ccc(S(=O)(=O)Nc4nccs4)cc3)n2)c1,-9.8,1.5,-1.5,65.0*,nt,-3.6,13.7,6.0*
c1ccc(-c2ccc3nncn3c2)cc1,-0.6,nt,1.7,-0.1,nt,0.2,nt,nt
O=C(O)CN1C(=O)/C(=C/c2ccccc2Cl)Oc2ccccc21,-5.4,-10.5,-4.8,39.4*,nt,2.4,35.4*,7.3*
COc1c(O)cc2oc(-c3ccc(O)cc3)cc(=O)c2c1O,5.0,2.0,-3.7,8.4,nt,0.6,nt,nt
COc1cc(/C=N/NC(=O)Cc2nnc(NC(=O)c3ccccc3)s2)ccc1O,-7.2,2.6,-2.5,37.9*,nt,4.7,14.7,7.5*
O=C(NCC1CCCO1)C1CC(=O)N(c2ccccc2)C1 (centres undefined),-13.9,-2.5,5.8,-1.8,nt,2.9,nt,nt
COc1ccc(C(=O)O)cc1S(=O)(=O)Nc1cccc(C(F)(F)F)c1,-4.0,-7.5,2.7,1.7,-8.8,1.1,nt,nt
Cc1nc2ccsc2c(=O)n1-c1ccc(Cl)cc1,3.6,-0.7,1.1,-2.6,6.8,-0.5,nt,nt
CC1=Nc2ccccc2/C1=C/c1c(N)n2c(S(=O)(=O)C(C)C)nsc2nc1=O,-4.9,-2.5,-1.5,72.8*,3.0,2.2,58.8*,20.7*
CCOC(=O)[C@]12CCCC=C1N(Cc1ccc(Cl)cc1Cl)C(=O)[C@H](CC(=O)NCc1cccc3ccccc13)C2,10.4,nt,-1.4,14.2,nt,-1.0,nt,nt
O=C(Nc1nnc([C@H]2C[C@H](O)[C@@H](CO)O2)s1)Nc1ccccc1Oc1ccccc1,4.4,nt,0.8,5.6,nt,0.6,nt,nt
CCN(CC)CCn1c(SCC(=O)Nc2ccc(F)cc2)nc2c(sc3ccccc32)c1=O,nt,nt,nt,nt,-5.2,nt,nt,nt
O=c1cc(-c2ccccc2)oc2cc(O)c(O)c(O)c12,-11.7,0.4,-5.3,38.3*,nt,19.6,34.4,14.2*
CCN(c1ccc(C)cc1C)S(=O)(=O)c1nnc(NC(=O)c2ccco2)s1,-13.1,-3.4,13.7,58.6*,nt,0.3,45.1*,13.9*
CCOC(=O)c1c(NC(=O)c2ccccc2C(=O)O)sc2c1CCCC2,2.1,-6.2,-4.3,55.2*,nt,7.2,46.3*,16.2*
CC1=Nc2ccccc2/C1=C/c1c(N)n2c(S(=O)(=O)CC(C)C)nsc2nc1=O,-14.9,-0.1,4.8,77.9*,-73.5,4.2,78.3*,46.0*
SMILES,NOD2 RIPK2 PPI,TLR9-MyD88 block,ABHD5 PLIN5 PPI,rCAG binder,TLR4 MyD88 comp,PRMT1 inh,rCAG binder conf,dCAG dye counter
Cn1c2ccccc2c2cc(/C=N/NC(=O)c3cc(O)ccc3O)ccc21,3.7,0.6,-5.7,66.0*,nt,18.6,62.1*,30.8*
O=C(C1CCCN(C2CC(=O)N(c3ccc(F)cc3)C2=O)C1)N1CCCC1 (centres undefined),3.4,3.6,5.1,-0.9,nt,15.5,nt,nt
CCOC(=O)c1c(NS(=O)(=O)c2cccc(OC)c2)sc2c1CCC2,-0.1,-4.5,-15.0,59.9*,6.7,8.0,68.6*,22.7*
CCN(CC)C(=O)[C@H]1CC(CC(=O)NCCN2CCOCC2)C(=O)N2CCc3c([nH]c4ccccc34)[C@]12C (some centres undefined),-5.0,4.9,-0.1,2.1,nt,-0.8,nt,nt
CS(=O)(=O)c1ccc2nc(NC(=O)Nc3ccc(Cl)cc3)sc2c1,-5.7,-4.5,1.3,60.1*,-7.4,-4.3,54.4*,34.3*
CC(=O)c1c(C)[nH]c(C(=O)Nc2ccc(C)c(S(=O)(=O)Nc3ccc(C)cc3C)c2)c1C,0.5,-7.1,-9.5,13.2,nt,7.0,nt,nt
CCOC(=O)c1c(NC(=O)C2C3C=CC(C3)C2C(=O)O)sc2c1CCC(CC)C2 (centres undefined),-4.7,4.3,4.9,38.3*,-3.0,-0.9,64.1*,23.6*
CC(=O)C1=C(O)C2(C)c3c(O)c(C)c(O)c(C(C)=O)c3OC2CC1=O (centres undefined),-0.8,-1.4,5.8,76.3*,nt,11.3,52.0*,17.5*
Cc1[nH]n(-c2ccccc2)c(=O)c1C(c1ccccc1[N+](=O)[O-])C(C#N)C#N (centres undefined),-3.2,0.7,-14.6,7.5,nt,5.6,nt,nt
O=c1ccc2cc(S(=O)(=O)N3CCN(c4ccccc4F)CC3)ccc2o1,-2.6,3.4,13.6,0.5,nt,5.2,nt,nt
CCCCOc1ccc(C(=O)n2ccc3ccc(-c4ccc5ccn(Cc6ccccc6)c5c4)cc32)cc1,nt,nt,nt,8.3,nt,-3.0,nt,nt
Cn1c2ccccc2c2cc(/C=N/NC(=O)c3cc(O)cc(O)c3)ccc21,6.8,9.3,-11.8,43.5*,nt,1.5,33.9,18.4*
CC(=O)Nc1ccc(SCCN2CC[C@@H](O)CCC2=O)cc1,8.0,-0.1,4.0,3.3,nt,-1.9,nt,nt
CCC1=C(C)CN(C(=O)NCCc2ccc(S(=O)(=O)NC(=O)NC3CCC(C)CC3)cc2)C1=O (centres undefined),0.7,11.3,7.2,41.6*,nt,-1.0,32.8,5.0*

# Screening data deposited in PubChem BioAssay by The Scripps Research Institute Molecular Screening Center.
